This is a sample that favours compounds with a hit; in the whole collection about 4.1% have one here.
DAX1 inh-1 = inhibitors of human orphan nuclear receptor DAX1 (NR0B1) | 340,000 tested, 0.99% active | inhibition, % at 6.75 µM | P51843 | HEK293 Gal4-DAX1 luciferase reporter, luminescence;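 active means inhibition above the mean over all tested compounds plus 3 SD, cut at about 4.2% in these data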;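 further: 0% = DAX1-transfected cells with DMSO and 100% = empty-vector control cells with DMSO; inhibition shows as a rise in luminescence from relieved DAX1 repression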
Target sequence (P51843 207-470 limits assumed): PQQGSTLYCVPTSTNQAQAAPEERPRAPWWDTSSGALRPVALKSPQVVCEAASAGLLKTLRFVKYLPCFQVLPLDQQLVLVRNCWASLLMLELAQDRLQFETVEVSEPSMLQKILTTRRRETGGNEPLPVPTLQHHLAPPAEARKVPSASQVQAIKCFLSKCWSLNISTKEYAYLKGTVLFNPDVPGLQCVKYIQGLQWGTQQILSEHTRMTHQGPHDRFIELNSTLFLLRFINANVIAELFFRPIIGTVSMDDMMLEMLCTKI
hcDAF12 agonist = H. contortus DAF-12 activation, primary screen; HEK293 hcDAF-12 lit1-tk-luc reporter, luminescence; 0% DMSO, 100% Δ7-dafachronic acid; activation, % at 6.8 µM; 370,000 tested, 1.4% active; AID 652067;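 active means activation above the mean of all tested compounds plus 3 SD, cut at about 5.5% in these data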;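 further: 100% = response to 3 µM Δ7-dafachronic acid high control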
ssDAF12 agonist = activators of S. stercoralis DAF-12 nuclear receptor; HEK293 ssDAF-12/GRIP1 lit1-tk-luc reporter, luminescence; % of 3 µM dafachronic acid response; activation, % at 6.8 µM; 370,000 tested, 1% active;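 active means activation above the mean over all tested compounds plus 3 SD, cut at about 0.9% in these data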;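 further: 0% = DMSO-only wells and 100% = 3 µM delta7-dafachronic acid wells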
DAX1 inh-2 = DAX1 (NR0B1) inhibition, primary screen. HEK293T StAR-luciferase reporter, SF-1/DAX-1 repression relief. inhibition, % at 6.8 µM. 370,000 tested, 1.1% active;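 active means inhibition above the mean over all tested compounds plus 3 SD, cut at about 3.6% in these data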;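 further: 0% = DAX-1 cells with DMSO and 100% = cells lacking DAX-1 with DMSO; higher inhibition means more luminescence from relief of DAX-1 repression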
hgDAF-12 ag = agonists of H. glycines DAF-12 nuclear receptor; HEK293 GAL4-hgDAF12 UAS-luciferase reporter, agonist luminescence; normalized to butyrate control; activation, % at 6.8 µM; 370,000 tested, 1.8% active;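 active means activation above a cutoff set at the mean of all screened compounds plus 3 SD, cut at about 10% in these data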;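 further: 0% = DMSO wells and 100% = sodium butyrate wells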
* hit, by the source's call; . = not tested or not shown.

SMILES | DAX1 inh-1 | hcDAF12 agonist | ssDAF12 agonist | DAX1 inh-2 | hgDAF-12 ag
COc1ccc(CNC(=O)[C@H](C)NC(=O)C2CCN(C(=O)[C@H](CCSC)NC(=O)OC(C)(C)C)CC2)cc1 | 6.2* | -1.4 | -1.7 | 1.2 | -1.6
COc1ccc(-c2nc(CN3CCN(Cc4cccc(Cl)c4)CC3)c(C)o2)cc1 | 5.8* | -1.0 | -0.9 | -0.6 | 0.8
CCOC(=O)C1=C(N)c2ccccc2CC1C1CCCC1 (centres undefined) | 0.5 | -0.4 | -1.6 | 0.4 | 1.8
O=C(COC(=O)c1ccccc1Br)NCCN1C(=O)CSC1=O | -0.3 | 1.1 | -1.3 | 0.1 | 3.3
C/C(=N\Nc1ccc(C(F)(F)F)cn1)c1ccncc1 | -0.3 | -0.3 | -1.1 | 4.0* | 4.0
COC(=O)C1=C(C)N(Cc2ccccc2C(F)(F)F)C(=NCc2ccccc2)NC1CCc1ccccc1 (centres undefined) | . | -0.5 | -1.3 | -0.8 | 3.1
CC(C)(C)c1ccc(-c2nnc(SCc3cccc4ccccc34)n2Cc2ccco2)cc1 | . | -2.4 | -0.9 | -0.3 | 1.4
O=C(NC(c1ccccc1)c1ccccc1)C1CCCC1 | 0.4 | 0.1 | 1.4* | -0.4 | 2.8
O=C(NNC(=O)c1cccs1)c1csc(N2CCOCC2)n1 | 0.0 | -0.9 | 1.2* | 0.3 | 1.7
O=C(CCc1nnc(Cc2cccc(C(F)(F)F)c2)o1)NCC(F)(F)F | 2.0 | 2.4 | -1.2 | 0.2 | -1.8
Cc1cc(C)nc(SCC(=O)Nc2ccc(S(=O)(=O)Nc3ncccn3)cc2)n1 | 0.4 | -0.5 | -0.4 | 0.4 | -2.2
COc1cccc(Cn2cc(COC(=O)N3CCCC3)nn2)c1 | . | -2.1 | -1.6 | 0.3 | -0.6
Cc1ccc(C(=O)Nc2ccc(N3CCN(S(C)(=O)=O)CC3)cc2)cc1C | . | -0.7 | -0.8 | 0.3 | 5.7
COCCCn1c(SCC(=O)Nc2ccc(C(C)=O)cc2)nc2ccccc2c1=O | 3.4 | 0.3 | -1.2 | -0.8 | 10.8*
CC(C)N(C(=O)CSc1nc2ccccc2n1-c1ccccc1)C(C)C | -0.7 | -1.9 | -1.0 | -1.0 | -2.5
CCCCNC(=O)C[C@H]1C[C@@]2(C(=O)OC)C(=C[C@H](C(C)C)O[C@@H]2C2CC2)N(Cc2ccc3c(c2)OCO3)C1=O | . | -2.6 | -2.0 | 0.3 | -2.2
O=C(Nc1ccc(N2CCCC2=O)cc1)c1cccc(F)c1 | 1.4 | 0.3 | -1.0 | 1.1 | 10.8*
O=C(CSc1nc2ccccc2c(=O)n1-c1ccccc1)N1CCc2ccccc2C1 | -1.2 | 2.3 | 1.0* | -0.6 | -0.3
COc1ccc(F)cc1-c1cc(C(=O)N2CCc3ccccc3C2)[nH]n1 | . | -0.3 | -1.2 | 0.1 | -1.7
CCc1c(C(=O)C(C)O)c2n3c1CCC[C@@H]3CC2 (some centres undefined) | . | -0.1 | 0.0 | . | 2.7
Cc1cccc(C(O)c2ncc(-c3ccc4ccccc4c3)[nH]2)c1C (centres undefined) | . | 2.2 | -1.5 | -0.9 | 4.1
c1ccc(COc2ccc(OCCn3cncn3)cc2)cc1 | 1.2 | 3.9 | -0.2 | 2.7 | 12.9*
S=C(NCCc1ccccc1)Nc1ccc(Cl)cc1 | 0.5 | 0.7 | -0.3 | 0.7 | 10.8*
COc1cccc(C#CC2=CC(=O)CC(C)(C)C2)c1 | -0.8 | 0.0 | -0.6 | -0.6 | 1.9
O=C(N[C@H](C(=O)N1CCC[C@H]1C(=O)NC1CCCC1)C1CCCCC1)c1ccccc1 | . | -0.3 | -1.3 | 1.0 | -0.8
SMILES | DAX1 inh-1 | hcDAF12 agonist | ssDAF12 agonist | DAX1 inh-2 | hgDAF-12 ag
c1ccc2cc(Cn3ccc4ccc(-c5ccc6cc[nH]c6c5)cc43)ccc2c1 | . | 2.7 | 1.2* | -0.6 | 0.0
CN(C(=O)c1cccc(NC(=O)Cc2ccc(NC(=O)C3CCN(C(=O)c4ccccc4)CC3)cc2)c1)C1CCC1 | 2.5 | -0.8 | 1.2* | 0.0 | -1.2
O=C1C(c2ccccc2)=NCCN1C(c1ccc(F)cc1)c1nc2ccccc2[nH]1 (centres undefined) | . | 6.1* | 0.3 | -0.5 | 2.3
COC(=O)[C@]12CCCCC=C1N(Cc1ccc(OC)cc1)C(=O)[C@@H]2CC(=O)N1CCN(C(=O)C2CC2)CC1 | . | -0.9 | -0.8 | 0.8 | -0.1
Cc1cc(C)n(-c2nc3ccccc3nc2Nc2ccc3[nH]c(=O)[nH]c3c2)n1 | -0.5 | -0.7 | -1.2 | -0.1 | -1.2
Cc1ccc(OCC(=O)N/N=C\c2cn(Cc3ccccc3)c3ccccc23)cc1C | -1.7 | 3.3 | 1.0* | -0.2 | -0.3
C[C@@H]1Cn2cnc(C(=O)N3CCN(C(=O)OC(C)(C)C)CC3)c2C(=O)N1 | . | -0.4 | -0.8 | 0.8 | -3.2
COc1ncccc1-c1nnn(-c2ccccc2)n1 | 1.9 | 5.7* | 1.3* | 3.2 | 11.2*
CCOC(=O)[C@]12CCCC3=C1N(CCC3)C(=O)[C@@H](CC(=O)NCc1ccc(OC)c(OC)c1)C2 | . | -2.0 | -0.7 | 1.8 | -3.7
CCc1nc2c(OCCn3cccc3)cccn2c1N(C)C(=O)c1ccc(C)cc1 | . | 0.0 | -1.8 | -0.8 | 1.3
C=CCOn1c(=O)c(-c2ccccc2)[n+]([O-])c2ccccc21 | 0.3 | 3.7 | 0.3 | -0.4 | -1.7
CC(C)OCc1ccc(C(=O)N2CCN(CC(=O)N3CCCC3)CC2)cc1 | 0.8 | -0.4 | -1.2 | 2.5 | 2.2
Cc1cc(NC(=O)C(C)C)n(-c2nc3ccccc3s2)n1 | 0.0 | 5.5 | 0.9* | 1.5 | 3.1
CCN(CC)C(=O)c1sc2nc(-c3ccc(OC)cc3)cn2c1C | 1.4 | 1.9 | -0.6 | 3.6 | 13.0*
C=CCn1c(COc2ccc(OC)cc2)nnc1SCn1nnc2ccccc2c1=O | 2.1 | -2.4 | 6.3* | -0.2 | -0.8
O=C1c2ccccc2NC2(CCCC2)N1O | 0.0 | -0.6 | -1.0 | -0.5 | 1.7
O=C(O)c1ccc2c(c1)OCCCO2 | 1.8 | 0.0 | -1.1 | 0.1 | 2.4
COc1ccc2ccccc2c1CN1CCN(C)CC1 | 4.7* | -1.4 | -0.3 | -0.3 | -1.5
O=C(NNC(=O)c1ccc(NC(=O)c2ccccc2)cc1)c1ccc(F)cc1 | -0.7 | 0.8 | -1.1 | -1.5 | -1.6

High-throughput results deposited in PubChem by The Scripps Research Institute Molecular Screening Center.
